Hits are enriched below; roughly 1.2% of the tested compounds scored in any of these assays.
RAD54 inh: inhibitors of human RAD54 branch migration, primary screen, biochemical, fluorescence, single point; DNA repair and recombination protein RAD54-like (Homo sapiens), Q92698; RAD54 Holliday junction branch migration, FAM/BHQ fluorescence; inhibition, % at 10.4 µM; actives 0.14% (n = 360,000); AID 602329, 2012;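 active means mean normalized replicate activity at least 40 and at least half of replicates scoring 40 or more; inconclusive means only one of the two criteria met; inactive means mean below 40 and under half of replicates reaching 40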;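 further: 0% = median of neutral control wells and 100% = median of positive control wells; inhibitors cause a drop in the FAM fluorescence signal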
Glyco luc inh: increase of ERlucT glycosylation luciferase signal, primary screen, N-linked glycosylation inhibitor project, D54 ERlucT cells, luminescence, set 2; D54 ERlucT glycosylation luciferase reporter, 24 h; percent of 100 nM tunicamycin response; reporter increase, % at 12.5 µM; actives 0.23% (n = 360,000); AID 588692, 2011;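 active means mean luciferase reporter signal, scaled so untreated is 0 and the glycosylation-blocking control 100, at or above a set limit in every replicate; inconclusive means mean reaches the limit but not every replicate does; inactive means mean below the limit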;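 further: luciferase carries N-glycosylation sites so blocking glycosylation raises the light; 0% = median of neutral control wells and 100% = median of 100 nM tunicamycin wells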
RAD52 anneal inh: RAD52 DNA annealing inhibitors, primary screen, biochemical, FRET, single point, set 2 | DNA repair protein RAD52 homolog (Homo sapiens), P43351 | recombinant RAD52 DNA annealing, FRET fluorescence | inhibition, % at 18.7 µM | actives 0.46% (n = 360,000) | AID 651710, 2012;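 active means every replicate showing at least 50% inhibition; inconclusive means mean inhibition at least 50% but not in every replicate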
NSD2 HMT inh: NSD2 histone methyltransferase inhibitors, primary screen, biochemical, AlphaScreen, single concentration, set 2; actives 0.54% (n = 310,000); NSD2 peptide methylation, 120 min; inhibition, % at 12.5 µM; Histone-lysine N-methyltransferase NSD2 (Homo sapiens), O96028; AID 743445, 2014; in the data active means inhibition above about 50%
Target sequence (O96028 whole entry, looked up): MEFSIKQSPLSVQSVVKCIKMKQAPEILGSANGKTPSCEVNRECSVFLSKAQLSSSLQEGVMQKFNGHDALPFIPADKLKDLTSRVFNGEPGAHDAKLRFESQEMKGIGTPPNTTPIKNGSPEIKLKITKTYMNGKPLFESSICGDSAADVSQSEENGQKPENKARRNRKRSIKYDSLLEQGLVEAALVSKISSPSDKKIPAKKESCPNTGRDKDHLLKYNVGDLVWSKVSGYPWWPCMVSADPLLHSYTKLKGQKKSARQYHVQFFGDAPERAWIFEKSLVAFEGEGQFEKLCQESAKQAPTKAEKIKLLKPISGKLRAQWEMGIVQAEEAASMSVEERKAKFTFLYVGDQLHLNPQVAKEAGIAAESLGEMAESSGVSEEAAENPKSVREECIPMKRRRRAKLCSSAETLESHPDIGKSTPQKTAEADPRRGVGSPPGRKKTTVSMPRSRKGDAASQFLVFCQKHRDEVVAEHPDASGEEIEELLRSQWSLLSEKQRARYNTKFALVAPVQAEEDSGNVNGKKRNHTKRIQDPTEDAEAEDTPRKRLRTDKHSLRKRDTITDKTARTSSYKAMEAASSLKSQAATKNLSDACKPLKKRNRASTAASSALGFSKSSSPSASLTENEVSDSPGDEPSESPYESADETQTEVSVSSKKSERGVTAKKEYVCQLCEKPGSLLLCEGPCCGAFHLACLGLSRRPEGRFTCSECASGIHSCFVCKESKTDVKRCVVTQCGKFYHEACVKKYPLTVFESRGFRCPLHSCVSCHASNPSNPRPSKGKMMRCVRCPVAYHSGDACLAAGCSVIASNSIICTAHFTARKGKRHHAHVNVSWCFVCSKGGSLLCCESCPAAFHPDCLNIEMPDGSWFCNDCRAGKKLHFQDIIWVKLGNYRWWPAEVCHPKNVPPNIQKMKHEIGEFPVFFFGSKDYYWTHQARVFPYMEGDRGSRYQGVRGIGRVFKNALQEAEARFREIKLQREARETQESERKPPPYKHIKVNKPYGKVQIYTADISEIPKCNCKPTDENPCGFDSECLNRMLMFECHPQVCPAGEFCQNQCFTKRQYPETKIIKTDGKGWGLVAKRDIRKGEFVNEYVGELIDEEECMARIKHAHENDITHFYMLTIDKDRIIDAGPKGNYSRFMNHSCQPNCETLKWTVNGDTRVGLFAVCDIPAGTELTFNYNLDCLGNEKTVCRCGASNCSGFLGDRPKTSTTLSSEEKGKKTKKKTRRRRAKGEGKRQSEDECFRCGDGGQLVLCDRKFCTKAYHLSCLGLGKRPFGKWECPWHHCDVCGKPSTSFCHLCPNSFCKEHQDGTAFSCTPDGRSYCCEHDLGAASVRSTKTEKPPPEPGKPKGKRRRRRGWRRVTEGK
Casp6 inh: human caspase-6 inhibitors, primary screen, biochemical, VEID-R110 fluorescence, single point, set 2 | P55212 | purified caspase-6, Z-VEID-R110 cleavage fluorescence | inhibition, % at 12.5 µM | actives 0.53% (n = 350,000) | AID 686996, 2013;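 active means mean inhibition across replicates at least about 35%, with every replicate also reaching that limit, limit read from the data; inconclusive means only one of the two criteria met; inactive means neither criterion met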;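 further: 0% = median of neutral control wells and 100% = no fluorescence left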
DNA binder FP: DNA-binding compounds via dye displacement, dose response, artefact control for RAD52 inhibitor project, biochemical, fluorescence polarization, cherry-pick; AC50, µM; actives 8% (n = 1,000); shares compounds with RAD52 anneal inh; Salmon sperm DNA/acridine orange FP displacement; AID 652128, 2013;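 active means fitted half-maximal concentration for signal loss at or below twice the highest dose tested, in every separate run, actives reach about 64 µM in these data; inconclusive means runs disagree, or flat partial signal loss, or poor fit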
* hit, by the source's call; i = inactive; ? = inconclusive; · = not tested or not shown.

SMILES | RAD54 inh | Glyco luc inh | RAD52 anneal inh | NSD2 HMT inh | Casp6 inh | DNA binder FP
CC(C)(C)S(=O)N1Cc2cc(C(=O)NCCCN3CCOCC3)nc(-c3cccc(-c4cc5ccccc5o4)c3)c2[C@@H]1CCO (stereo not given in full) | -9 | 2 | -4 | · | -2 | i
CN(C)CCCNc1nc2cc(-c3cccc(C(F)(F)F)c3)sc2c(=O)n1C | 28 | -5 | 66* | 4 | -64 | ?
COc1cc2[nH]c(=O)c(C(=O)NCCCN3CCOCC3)c(O)c2cc1OC | · | -3 | 67* | -4 | -32 | i
COc1ccc2c(c1)Cc1sc(NC(=O)c3ccco3)nc1-2 | 4 | 0 | · | 26 | · | ·
CNC(C)C(=O)NC(C(=O)N1CCCC1C(=O)Nc1ccc2ncccc2c1)C(C)C (stereo not given) | -6 | 8 | -8 | · | -1 | ·
Nc1ccc(N2CCN(CCCCN3C(=O)C4CCCN4C3=O)CC2)cc1 (stereo not given) | · | 5 | 101* | 22 | 32 | i
CCCC#Cc1ccc2c(c1)O[C@H](CN(C)Cc1ccc3c(c1)OCO3)[C@H](C)CN([C@@H](C)CO)S2(=O)=O | -9 | · | 11 | · | 7 | ·
COCCNC(=O)C(=O)NCC1OCCN1S(=O)(=O)c1cccs1 (stereo not given) | -10 | 3 | -13 | · | 0 | ·
CN(C)CCCOc1ccc(-c2cc3nc(NCc4cccnc4)n(C)c(=O)c3s2)cn1 | 46 | -3 | 60* | 5 | -21 | i
COc1ccc(/C=N/Nc2nc(-c3cccc(S(=O)(=O)N4CCCC4)c3)cs2)c(OC)c1 | · | -8 | 96* | 0 | -1 | i
N#Cc1cccc2c1-c1ccccc1/C2=N/NC(N)=S | · | 7 | · | 12 | · | ·
CC(=O)Nc1ccc(S(=O)(=O)NCCNS(=O)(=O)c2ccc(NC(C)=O)cc2)cc1 | 0 | 2 | -9 | -7 | 2 | ·
Oc1c(Br)cc(Br)c2cccnc12 | 16 | 1 | 0 | · | 11 | ·
O=C(/C=C/c1ccccc1)Oc1ccccc1O | · | · | · | 2 | · | ·
CCCCCC[N+](C)(C)CC/C=C1/c2ccccc2Sc2ccc(Cl)cc21 | · | 1 | 63* | 6 | 5 | i
O=C(N/N=C/c1cccc([N+](=O)[O-])c1)c1cc[n+](CCO)cc1 | 18 | -1 | 82* | 2 | -62 | i
CSc1nc(NCCCN(C)C)c2c3c(sc2n1)CN(C)CC3 | · | · | 77* | 6 | -30 | i
O=C(C1CCCC1)N1CC(=O)N2[C@H](C1)[C@H](c1ccc(-c3cccnc3)cc1)[C@@H]2CO | · | · | -5 | · | 2 | ·
CN1C(=O)c2cc(NC(=O)C3CCOCC3)ccc2OC[C@H]2O[C@H](CC(=O)NCc3ccc4c(c3)OCO4)CC[C@H]21 | 0 | · | 11 | · | -1 | ·
Cc1noc(C)c1NC(=O)Nc1ccc2c(c1)C(=O)N([C@H](C)CO)C[C@@H](C)[C@H](CN(C)S(C)(=O)=O)OCCCC[C@@H](C)O2 | -1 | · | -17 | · | -2 | ·
CCCNC(=O)N1C[C@H](C)[C@H](OC)CN(C)C(=O)c2cc(NC(=O)CCC)ccc2OC[C@H]1C | -4 | · | -14 | · | -2 | ·
CN(C)CCCN(C(=O)c1ccco1)c1nc2cc3c(cc2s1)OCO3 | 41 | 6 | 54* | 10 | -26 | i
CSc1ccc2c(c1)C(N1CCN(C)CC1)Cc1ccccc1S2 (stereo not given) | 19 | 2 | 52* | 11 | 3 | i
OCCNc1c2ccccc2nc2ccccc12 | · | 66* | 79* | 1 | 4 | 60µM*
CN1CCc2c(sc(N)c2C(=O)O)C1 | · | 1 | 74* | 20 | -66 | i
SMILES | RAD54 inh | Glyco luc inh | RAD52 anneal inh | NSD2 HMT inh | Casp6 inh | DNA binder FP
C[C@H]1CN([C@@H](C)CO)C(=O)c2cc(NC(=O)Cc3ccccc3)ccc2O[C@@H]1CN(C)Cc1ccc(C(=O)O)cc1 | 4 | · | 6 | · | 2 | ·
CNc1ccc(Br)cc(C(=O)/C=C/c2cc(OC)ccc2OC)c1=O | -11 | 6 | · | 12 | · | ·
Cc1cc(OCCCN2CCC(C(O)(c3ccccc3)c3ccccc3)CC2)ccc1Br | · | · | 55* | · | -2 | i
CCN(CC)CCNc1ccc(C)c2sc3ccc(O)cc3c(=O)c12 | · | 54* | 76* | · | -16 | 10µM*
CC12CCC(C(=O)O)(c3nc4cc([N+](=O)[O-])ccc4nc31)C2(C)C (stereo not given) | 4 | 2 | -7 | -1 | 10 | ·
COCC(=O)N(C)C[C@H]1Oc2ncc(C#Cc3ccc(OC)cc3)cc2C(=O)N([C@@H](C)CO)C[C@@H]1C | 5 | · | -4 | · | 0 | ·
O=C(O)c1cc(N/N=C/c2ccc3c(c2)OCCO3)ccc1Cl | · | -10 | -9 | 2 | -3 | ·
COc1cc2ccccc2cc1C(=O)N(CCN(C)C)c1nc2c(C)cccc2s1 | 5 | -3 | 55* | 2 | -2 | i
C[C@@H]1CN([C@@H](C)CO)C(=O)Cc2cc(NS(=O)(=O)c3cn(C)cn3)ccc2O[C@@H]1CN(C)S(=O)(=O)c1ccccc1 | -10 | · | -4 | · | 0 | ·
O=C(Nc1ccn(CCCN2CCN(Cc3cccc4ccccc34)CC2)c(=O)n1)OCc1ccccc1 | · | -3 | 52* | · | 1 | i
COc1ccc2nc3ccccc3[n+]([O-])c2c1 | -79 | 18 | i | 4 | -6 | ·
COc1ccc2nc(NCCNC(=S)NCCCN3CCOCC3)c(C#N)cc2c1 | · | 5 | 70* | -4 | -12 | i
CN1CCN(CCCNC(=O)c2ccc(/C=C3/Sc4ccccc4N(Cc4cccc(Cl)c4)C3=O)cc2)CC1 | 10 | -9 | 68* | · | -133 | i
COc1cccc(CNC(=O)C[C@@H]2C=C[C@@H](NC(C)=O)[C@@H](CO)O2)c1 | 6 | · | -17 | · | 1 | ·
CCOc1ccc(CCN2C(=S)N([C@@H](Cc3ccc(O)cc3)CN3CCC[C@@H]3CN3C(=S)NC[C@@H]3Cc3ccccc3)C[C@@H]2CC(C)C)cc1 | -1 | -9 | 51* | · | 1 | i
CCOC(=O)c1c(-c2ccccc2)csc1/N=C/C1C(=O)CC(C)(C)CC1=O | · | · | · | -4 | · | ·
Cc1cc(N2CCC(N(C)C3CCCC3)CC2)nc2cc(O)ccc12 | 45 | -2 | 103* | · | -19 | i
COc1cc(NCCCCCCN)c2ncccc2c1OC | · | 9 | 63* | · | 85* | i
OCCNc1nc(-c2ccccc2)nc2ccccc12 | · | 3 | -19 | -4 | 2 | ·
NC(N)=N/N=C(\N=Nc1ccccc1)c1ccc(Cl)cc1 | · | 2 | 74* | 19 | -1 | i
CCN(CC)CCN(C(=O)c1ccc(C(=O)c2ccccc2)cc1)c1nc2c(OC)cccc2s1 | 12 | 1 | 61* | 19 | -4 | i
Cc1ccc2nc(N(CCCN(C)C)C(=O)c3cc(-c4cccs4)nc4ccccc34)sc2c1 | -17 | -5 | 54* | 1 | -13 | i
